Our source for the growth inhibition values is PubChem BioAssay (NCI).

About 79,000 compounds went through this panel and 15% of them were active in at least one assay; those are over-represented in the sample as a whole. Values without a mark were called inactive. Calls of active or inactive are those of the source. Cut-off read from the data, not from the text of the source: active = growth inhibition above about 70%; inactive = the rest.

Assay [1] is described as follows: NCI Yeast Anticancer Drug Screen. Data for the rad50 strain (AID 155).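 Note: 0% = growth of vehicle-only cultures of the same strain.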 Particulars: S. cerevisiae rad50 strain growth inhibition, active compounds read high. An outline of the steps: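 Compounds were tested on a yeast strain with an engineered DNA damage repair alteration; the reported value is growth inhibition normalised to vehicle treatment.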
Assay [2] can be described thus: NCI Yeast Anticancer Drug Screen. Data for the mec2-1 strain (AID 157). The conditions noted are these: S. cerevisiae mec2-1 strain, active compounds read high. A digest of the protocol: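 Strain: mec2-1 (DNA repair/cell cycle alteration). Compound exposure, then growth measured; inhibition expressed relative to vehicle.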
Assay [3] is described as follows: NCI Yeast Anticancer Drug Screen. Data for the sgs1 mgt1 strain (AID 161).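 Note: 0% = growth of cultures given vehicle only.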 Particulars: S. cerevisiae sgs1 mgt1 strain, active compounds read high. An outline of the steps: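 Read-out: growth inhibition vs vehicle controls. Cells: mutant yeast strain deficient in DNA damage repair.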
Assay [4] can be described thus: NCI Yeast Anticancer Drug Screen. Data for the cln2 rad14 strain (AID 165).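 Note: 0% = growth equal to vehicle treated cultures.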 Particulars: S. cerevisiae cln2 rad14 strain, active compounds read high. A digest of the protocol: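 Compounds are applied to the cln2 rad14 yeast strain, and growth is then compared with that of vehicle-treated cultures to give inhibition.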
Assay [5] is described as follows: NCI Yeast Anticancer Drug Screen. Data for the bub3 strain (AID 167). The conditions noted are these: S. cerevisiae bub3 mutant strain, active compounds read high. An outline of the steps: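 Growth of a checkpoint-deficient yeast mutant is measured after compound exposure. Values represent inhibition relative to vehicle.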
Assay [6] in a line: NCI Yeast Anticancer Drug Screen. Data for the mlh1 rad18 strain (AID 175). Particulars: S. cerevisiae mlh1 rad18 strain growth inhibition, active compounds read high. An outline of the steps: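 Read-out is yeast growth inhibition, calculated against vehicle-only controls. The compound was applied to a strain engineered with DNA damage repair alterations.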
Setting [7] is: at 5.0 µM (retest, dose inferred, filed as 0.5).
The mark [8] stands for this setting: at 50.0 µM (retest, dose inferred, filed as 5.0).

Consider `O=C1C=CC(=O)c2ccc(=O)ccc21`, for which the growth inhibition is 38% in assay [1] (setting [7]); 99% (active) in assay [1] (setting [8]); 22.6% in assay [1] (at 50.0 µM); 25% in assay [2] (setting [7]); 99% (active) in assay [2] (setting [8]); -1.45% in assay [2] (at 50.0 µM). Also, the growth inhibition in assay [3] (setting [7]) is 38%; in assay [3] (setting [8]), 99% (active); in assay [3] (at 50.0 µM), 25.9%; in assay [4] (setting [7]) it was 20%; in assay [4] (setting [8]), 98% (active); in assay [4] (at 50.0 µM), 28.4%. The growth inhibition in assay [5] (setting [7]) was 27%; in assay [5] (setting [8]) it was 99% (active); in assay [5] (at 50.0 µM) it was -1.35%; in assay [6] (setting [7]) it was 71% (active); in assay [6] (setting [8]), 98% (active); in assay [6] (at 50.0 µM) it was 51.2%.

Turning to `N#CC(c1c(Cl)cccc1N1CCCCC1)N1CCCCC1` (stereo not given), the growth inhibition in assay [1] (setting [7]) is 31%; in assay [1] (setting [8]) it was 75% (active); in assay [1] (at 50.0 µM), 86.9% (active); in assay [2] (setting [7]), 34%; in assay [2] (setting [8]), 78% (active); in assay [2] (at 50.0 µM) it was 87.4% (active). Further, the growth inhibition in assay [3] (setting [7]) was 41%; in assay [3] (setting [8]), 85% (active); in assay [3] (at 50.0 µM) it was 87.6% (active); in assay [4] (setting [7]), 30%; in assay [4] (setting [8]), 61%; in assay [4] (at 50.0 µM), 80.4% (active). Moreover, the growth inhibition in assay [5] (setting [7]) was 37%; in assay [5] (setting [8]) it was 92% (active); in assay [5] (at 50.0 µM) it was 91.2% (active); in assay [6] (setting [7]) it was 46%; in assay [6] (setting [8]) it was 84% (active); in assay [6] (at 50.0 µM), 87.7% (active).

For the compound `Cc1ccc(C2SCC(=O)N2c2ccc(-n3c(-c4ccccc4)nc4ccccc4c3=O)cc2)cc1` (stereo not given), the growth inhibition is -16% in assay [1] (setting [7]); 90% (active) in assay [1] (setting [8]); 75.3% (active) in assay [1] (at 50.0 µM); -8% in assay [2] (setting [7]); 55% in assay [2] (setting [8]); 67.5% in assay [2] (at 50.0 µM). Moreover, the growth inhibition in assay [3] (setting [7]) is -10%; in assay [3] (setting [8]), 81% (active); in assay [3] (at 50.0 µM), 77.2% (active); in assay [4] (setting [7]) it was -16%; in assay [4] (setting [8]), 87% (active); in assay [4] (at 50.0 µM), 83.2% (active). For the same compound, the growth inhibition in assay [5] (setting [7]) is -24%; in assay [5] (setting [8]) it was 74% (active); in assay [5] (at 50.0 µM), 72.7% (active); in assay [6] (setting [7]), -8%; in assay [6] (setting [8]), 88% (active); in assay [6] (at 50.0 µM) it was 79.8% (active).

On to `CSC(=Nc1ccccc1)/N=C(\SCc1ccccc1)N(C)C`, for which the growth inhibition in assay [1] (setting [7]) is 45%; in assay [1] (setting [8]), 98% (active); in assay [1] (at 50.0 µM), 99.3% (active); in assay [2] (setting [7]), 26%; in assay [2] (setting [8]), 45%; in assay [2] (at 50.0 µM), 99.7% (active). Also, the growth inhibition is 27% in assay [3] (setting [7]); 99% (active) in assay [3] (setting [8]); 99.2% (active) in assay [3] (at 50.0 µM); 13% in assay [4] (setting [7]); 99% (active) in assay [4] (setting [8]); 98.8% (active) in assay [4] (at 50.0 µM). Also, the growth inhibition was -30% in assay [5] (setting [7]); 99% (active) in assay [5] (setting [8]); 99.5% (active) in assay [5] (at 50.0 µM); 44% in assay [6] (setting [7]); 99% (active) in assay [6] (setting [8]); 99.3% (active) in assay [6] (at 50.0 µM).

On to `COC1=CC(=O)c2c(O)c3c(c(O)c2C1=O)OC1(Oc2c(cc4cc(C)oc(=O)c4c2O)CC1O)C3O` (stereo not given), for which the growth inhibition in assay [1] (setting [7]) is 96% (active); in assay [1] (setting [8]), 97% (active); in assay [1] (at 50.0 µM), 91.1% (active); in assay [2] (setting [7]), 98% (active); in assay [2] (setting [8]), 99% (active); in assay [2] (at 50.0 µM), 92.5% (active). The growth inhibition in assay [3] (setting [7]) is 97% (active); in assay [3] (setting [8]), 98% (active); in assay [3] (at 50.0 µM) it was 92.8% (active); in assay [4] (setting [7]) it was 98% (active); in assay [4] (setting [8]), 99% (active); in assay [4] (at 50.0 µM) it was 90.5% (active). Further, the growth inhibition in assay [5] (setting [7]) was 99% (active); in assay [5] (setting [8]), 99% (active); in assay [5] (at 50.0 µM), 91% (active); in assay [6] (setting [7]) it was 97% (active); in assay [6] (setting [8]), 98% (active); in assay [6] (at 50.0 µM), 91% (active).

Regarding `CC(C)(Br)C(=O)c1ccc([N+](=O)[O-])o1`, the growth inhibition was 49% in assay [1] (setting [7]); 99% (active) in assay [1] (setting [8]); 90.6% (active) in assay [1] (at 50.0 µM); 62% in assay [2] (setting [7]); 100% (active) in assay [2] (setting [8]); 93.5% (active) in assay [2] (at 50.0 µM). In addition, the growth inhibition in assay [3] (setting [7]) is 85% (active); in assay [3] (setting [8]), 100% (active); in assay [3] (at 50.0 µM), 89.4% (active); in assay [4] (setting [7]) it was 51%; in assay [4] (setting [8]), 99% (active); in assay [4] (at 50.0 µM), 84.2% (active). In addition, the growth inhibition in assay [5] (setting [7]) was 42%; in assay [5] (setting [8]), 99% (active); in assay [5] (at 50.0 µM), 91.8% (active); in assay [6] (setting [7]) it was 91% (active); in assay [6] (setting [8]), 99% (active); in assay [6] (at 50.0 µM), 91% (active).

As for `CNC(=O)NN(C)C=O`, the growth inhibition was 0% in assay [1] (setting [7]); 2% in assay [1] (setting [8]); -12.1% in assay [1] (at 50.0 µM); 4% in assay [2] (setting [7]); 2% in assay [2] (setting [8]); 45.5% in assay [2] (at 50.0 µM). The growth inhibition in assay [3] (setting [7]) is 2%; in assay [3] (setting [8]), 1%; in assay [3] (at 50.0 µM), -7.95%; in assay [4] (setting [7]), -2%; in assay [4] (setting [8]), -4%; in assay [4] (at 50.0 µM), 12.1%. For the same compound, the growth inhibition in assay [5] (setting [7]) was -2%; in assay [5] (setting [8]) it was -5%; in assay [5] (at 50.0 µM) it was -4.35%; in assay [6] (setting [7]), -4%; in assay [6] (setting [8]) it was -3%; in assay [6] (at 50.0 µM) it was -4.55%.

On to `CCC(c1ccccc1)N1C(=O)c2ccccc2S1(=O)=O` (stereo not given), for which the growth inhibition is -3% in assay [1] (setting [7]); -3% in assay [1] (setting [8]); 33.4% in assay [1] (at 50.0 µM); -2% in assay [2] (setting [7]); 22% in assay [2] (setting [8]); 14.3% in assay [2] (at 50.0 µM). Besides, the growth inhibition in assay [3] (setting [7]) was -1%; in assay [3] (setting [8]) it was -2%; in assay [3] (at 50.0 µM), 25.3%; in assay [4] (setting [7]) it was -6%; in assay [4] (setting [8]), -3%; in assay [4] (at 50.0 µM), -19.6%. In addition, the growth inhibition is 23% in assay [5] (setting [7]); 50% in assay [5] (setting [8]); 92.2% (active) in assay [5] (at 50.0 µM); -3% in assay [6] (setting [7]); -2% in assay [6] (setting [8]); 32.5% in assay [6] (at 50.0 µM).

Take `C/C(=N\Oc1ncc([N+](=O)[O-])c(O/N=C(\C)c2ccccc2)n1)c1ccccc1`: the growth inhibition in assay [1] (setting [7]) was 52%; in assay [1] (setting [8]), -24%; in assay [1] (at 50.0 µM) it was 43.2%; in assay [2] (setting [7]), 37%; in assay [2] (setting [8]) it was -11%; in assay [2] (at 50.0 µM), 66.8%. For the same compound, the growth inhibition in assay [3] (setting [7]) is 53%; in assay [3] (setting [8]), -10%; in assay [3] (at 50.0 µM), 83% (active); in assay [4] (setting [7]) it was 28%; in assay [4] (setting [8]) it was -20%; in assay [4] (at 50.0 µM), 45.7%. For the same compound, the growth inhibition in assay [5] (setting [7]) was 48%; in assay [5] (setting [8]), -16%; in assay [5] (at 50.0 µM), 50.6%; in assay [6] (setting [7]), 54%; in assay [6] (setting [8]), -11%; in assay [6] (at 50.0 µM), 94.2% (active).

As for `O=C1NC(=Nc2ccccc2)C(=Nc2ccccc2)N1c1ccccc1`, the growth inhibition in assay [1] (setting [7]) is -8%; in assay [1] (setting [8]), 99% (active); in assay [1] (at 50.0 µM), 87.8% (active); in assay [2] (setting [7]), -7%; in assay [2] (setting [8]) it was 98% (active); in assay [2] (at 50.0 µM) it was 90.8% (active). For the same compound, the growth inhibition was -7% in assay [3] (setting [7]); 99% (active) in assay [3] (setting [8]); 85.6% (active) in assay [3] (at 50.0 µM); -33% in assay [4] (setting [7]); 94% (active) in assay [4] (setting [8]); 85.8% (active) in assay [4] (at 50.0 µM). The growth inhibition in assay [5] (setting [7]) is -36%; in assay [5] (setting [8]) it was 99% (active); in assay [5] (at 50.0 µM), 89.5% (active); in assay [6] (setting [7]) it was -2%; in assay [6] (setting [8]), 99% (active); in assay [6] (at 50.0 µM), 85.9% (active).
